# Assay outcomes deposited in PubChem by National Center for Advancing Translational Sciences (NCATS).
# The list is not random: actives were taken first. Their share in the collection is about 19%.
# DT40 TDP1 no CPT = qHTS for Inhibitors of human tyrosyl-DNA phosphodiesterase 1 (TDP1): qHTS in cells in absence of CPT. DT40 Tdp1-/- hTDP1 cells, no CPT, ATP luminescence, 48 h. Potency, µM (titrated, usually from 46.2 µM), hits mostly inhibitors. 15% of 420,000 active; further: nearly all actives have a fitted effect of over 55% in size
#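 Stably hTDP1-transfected Tdp1-null chicken DT40 cells were treated with library compounds minus camptothecin and grown for at least 48 hr at 37 °C, after which cellular ATP was quantified by luminescence.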
# TDP1 cell CPT = qHTS for Inhibitors of human tyrosyl-DNA phosphodiesterase 1 (TDP1): qHTS in cells in presence of CPT | Potency, µM (top dose mostly 46.2 µM), usual class: inhibitors | 12% of 420,000 active | chicken DT40 Tdp1-/-;hTDP1 cells + 20 nM CPT, ATP luminescence, 48 h | AID 686979, 2013; further: nearly all actives have a fitted effect of over 55% in size
#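 Chicken DT40 Tdp1-/- cells complemented with human TDP1, 400 cells/well, exposed to compounds plus 20 nM camptothecin for at least 48 h at 37 C; viability read as ATP content by CellTiter-Glo luminescence.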
# IL1B secr inh = qHTS for Inhibitors of Inflammasome Signaling: IL-1-beta AlphaLISA Primary Screen; activity change, % at 57.5 µM; 4.7% of 360,000 active; THP-1 LPS/ATP IL-1B secretion, AlphaLISA, 16 h; hits give low values; AID 743279, 2014; in the data active means activity change below about -50%; inconclusive means mostly about -30% to -49%
#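 THP-1 cells pretreated 1 hr with compounds (up to 57.5 uM final), then stimulated with LPS (250 ng/mL final) plus ATP (1.25 mM final); secreted IL-1B measured by AlphaLISA after 16 hr, decreased signal indicating inhibition.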
# HT1080 IDH1KD tx = qHTS for induction of synthetic lethality in tumor cells producing 2HG: qHTS for the HT-1080-IDH1KD cell line. 2% of 360,000 active. AID 686971, 2013. Potency, µM (highest dose often 46.1 µM), actives largely listed as cytotoxic. HT-1080 IDH1 knockdown viability, ATP luminescence, 48 h
#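 Using the IDH1-knockdown HT-1080 line run in the same batch and compound series as the NT line, viability after 48 h at 37 °C was determined by CellTiter-Glo luminescence and expressed as % activity.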
# HT1080NT lethal = qHTS for induction of synthetic lethality in tumor cells producing 2HG: qHTS for the HT-1080-NT fibrosarcoma cell line; HT-1080-NT fibrosarcoma viability, CellTiter-Glo ATP luminescence, 48 h; Potency, µM (series often up to 46.1 µM), hits mostly cytotoxic; 1.6% of 360,000 active;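 further: NT is the 2HG producing partner of a matched IDH1 knockdown line; nearly all actives have a fitted effect of over 55% in size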
#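 Fibrosarcoma NT cells, 750 per well in 5% FBS RPMI, were exposed to compound for 48 hours. Viability: CellTiter-Glo luminescence.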
# A number is an active result; n = inactive; u = inconclusive; x = no result shown; ! = a repeat was not active; [ ] = another dose, or the depositor's remark. Unless noted, the call rests on the fitted dose curve; in most records, active means well fitted curve in the direction sought with a large enough effect; inconclusive means small, poorly fitted or top-dose-only effect, or another doubt; inactive means no such curve, though single readings can be large; an effect the other way counts as inactive or inconclusive.
SMILES,DT40 TDP1 no CPT,TDP1 cell CPT,IL1B secr inh,HT1080 IDH1KD tx,HT1080NT lethal
CC(C)NC(=O)c1cn(C2CCC(NC(=O)C(C)(C)C)CC2)nn1 (configuration not stated),n,n[9.04 µM],x,x,x
CCOc1cc(CNc2ccccc2)cc(Br)c1OCC(=O)NC(C)(C)C,u,u,-87.3,u,u
Cc1cc(NC(=O)c2cc(-c3ccc(C)s3)nc3ccccc23)no1,u,u,n,n,n
Cc1ccc(C(=O)Nc2nc(C(N)Cc3ccc(C(F)(F)F)cc3)cs2)cc1 (configuration not stated),u,u,-65,16µM,u
O=C(NNC(=O)c1ccc(Cl)nc1)c1ccncc1,n,n,n,n,n[9.24 µM]
CC(C)(C)c1ccc(C(=O)NCC(=O)NCc2ccccn2)cc1,n,n,n,n,n[9.24 µM]
C/C(N)=C(/C#N)C(=O)COC(=O)CCC1CCCC1,n,n,n,n,n
CC(C)CN(CC(C)C)CC(O)Cn1cc(/C=C/C(=O)c2ccccc2)c2ccccc21 (configuration not stated),4.6µM,4.1µM,x,x,x
Cc1ccc(-c2csc3ncnc(-n4nnc5ccccc54)c23)cc1C,u,20.6µM,n,n,n
Cc1cnc(-n2ncc(C(=O)N(C)Cc3cccc4ncccc34)c2C(C)C)nc1-c1ccc(F)cc1,n,n,x,x,x
CC(C)(NC(=O)c1cc(Cl)c2ccccc2c1O)C(=O)O,n,n,n,n,n
COc1cc(/C=C(\C#N)c2nc3ccccc3s2)cc([N+](=O)[O-])c1O,16µM,u,n,n,n
CCN(CC)CCNC(=O)c1ccc(NC(=O)c2ccc(F)cc2)cc1,n,n,n,n,n
CCc1ccc(-c2nc3c(=O)n(C)c(=O)nc-3n(CC)n2)cc1,2.82µM,2.82µM,x,x,x
Cc1ccc(OCC(=O)Nc2ccc3nc(SCC(=O)N4CCOCC4)sc3c2)cc1,20.6µM,u,x,x,x
COc1ccccc1Cn1cc(C(=O)c2ccc(C)cc2)c(=O)c2cc3c(cc21)OCCO3,21µM,15µM,x,x,x
O=C(CNC(=O)c1ccncc1)N/N=C/c1cc(Br)ccc1O,n,n,n,n,n
Nc1ccc2nc(-c3ccccc3)c(-c3ccccc3)nc2c1,21µM,u,n,n,n
Nc1ncc(Br)cc1S(=O)(=O)NCCC(=O)NCc1ccc(F)cc1,n,n,n,n,n
COc1cccc(CNC(=S)NC2CC2)c1,n,n,n,n,n
COC(=O)[C@@H]1CCCN1Cc1ccc2c(c1)CN(Cc1ccccc1C)CCO2,n,n[9.04 µM],x,x,x
COc1ccc(OC)c(NC(=O)c2nc(SCc3ccccc3F)ncc2Cl)c1,14.1µM!,10µM!,x,x,x
COc1ccc(NC(=O)C2Cc3c(-c4ccc(NC(C)=O)cc4)ccnc3O2)cc1 (configuration not stated),16µM,u,n,n,n
Cc1nn(-c2ccccc2)c(C)c1/C=C/C(=O)OCC(=O)NC1CCS(=O)(=O)C1 (configuration not stated),n,n,n,n,n
CC1(C(=O)NS(=O)(=O)Cc2ccccc2C(F)(F)F)CCN1C(=O)C/C=C/c1ccccc1 (configuration not stated),23µM,u,n,n,n
SMILES,DT40 TDP1 no CPT,TDP1 cell CPT,IL1B secr inh,HT1080 IDH1KD tx,HT1080NT lethal
CC1(C(=O)N2CCN(C(=O)c3ccco3)CC2)CC1(Br)Br (configuration not stated),n,n,n,n,n
Cc1ccc(NC(=O)Cn2c(=O)n(-c3ccc(CC(=O)NCC4CCCO4)cc3)c(=O)c3ccccc32)cc1 (configuration not stated),n,n,x,x,x
CSc1ccc(-c2nc3cccc(C)n3c2Nc2ccc(Cl)cc2)cc1,7.3µM,9.2µM,x,x,x
C=CC1CN(C(=O)OCC(Cl)(Cl)Cl)C2CC3c4ccc(OC)cc4NC3C3CC1C2CO3 (configuration not stated),18.4µM,u,n,n,n
COc1ccc(C)cc1NC(=O)CN1CCN(S(=O)(=O)c2ccc3ccccc3c2)CC1,16µM,16µM,n,n,n
CCOc1ccc(C(C)NC(=O)Nc2ccccc2C(=O)OC)cc1 (configuration not stated),n,u,n,n,n
Cc1c(C(=O)N2CCCCC2)sc(NC(=O)C23CC4CC(CC(C4)C2)C3)c1C#N,18.4µM,u,n,n,n
Cc1cc(C)c(S(=O)(=O)N2CCC(C(=O)NCc3ccco3)CC2)c(C)c1,n,n,n,n,n
S=C(NCCc1ccccn1)Nc1ccc(Cl)cc1,18.4µM,18.4µM,n,n,n
O=C(CNC(=O)c1ccc(Br)cc1)OC1CCOC1=O (configuration not stated),n,n,n,n,n
CCO[C@@H]1OC(C(=O)N2CCCCCCC2)=C[C@H](c2ccc3c(c2)OCO3)[C@H]1CCCO,u,u,n,n,n
CC(C)NC(=O)C1(C)CCN1Cc1cccc(C#N)c1 (configuration not stated),n,n,n,n,n
CCCCN1CC(Br)C(=O)NC1=O (configuration not stated),18µM,15µM,n,n,n
COc1cc(/C=C2\SC(=S)N(CCC(=O)N3CCCCC3)C2=O)cc(OC)c1OC,u,16µM,-101,u,n
COc1cccc(NC(=O)CNS(=O)(=O)c2ccc(Cl)cc2)c1,n,n,n,n,n
O=C(Nc1cccc(Cl)c1)c1ccc2sc([C@H]3C[C@H](O)[C@@H](CO)O3)nc2c1,23.1µM,25.9µM,n,u,n
Cc1ccccc1N(C(=O)c1snc(C(N)=O)c1N)C(C(=O)NCC1CCCO1)c1ccc(F)cc1 (configuration not stated),10.3µM,14.6µM,n,n,n
CN(C)c1nc(N)nc2c1ncn2C1OC(CO)CC1O (configuration not stated),u,u,n,n,n
COc1cc2[nH]c(C(=O)N(C)Cc3ccccc3)cc2c(OC)c1OC,n,n,n,n,n
CCCn1c(=N)n(CC(O)c2ccco2)c2ccccc21 (configuration not stated),u,u,n,n,n
Cc1ccc(NC(=S)NNC(=O)c2ccc(N3CCOCC3)c([N+](=O)[O-])c2)cc1C,n,n,n,n,n
CCc1nn(C)c2c(=O)c(=O)c2n(C)[nH]1,n,n,n,n,n
